Data: PubChem BioAssay (NCATS)
Results filed as inconclusive are left out. Values without a mark were called inactive. Calls follow the shape of the dose curve; as a rule, active = well fitted cell-killing curve with a large enough effect; inconclusive = small, poorly fitted or top-dose-only effect, or effect the other way; inactive = flat fitted curve, though single readings scatter.

test system: CAOV3; test: Primary qHTS to identify gynecologic anti-cancer compounds using libraries of approved drugs and bioactive compounds (AID 1345084); settings: Gynecologic cancer cell panel viability, ATPlite luminescence, 48 h; series mostly up to 57.5 µM; activity change, negative = cytotoxicity: at the top concentration; also: nearly all actives have a fitted effect of over 55% in size
Summary of the method: (§1)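 48 h compound exposure at 37 C, 5% CO2; five-point qHTS. ATPlite luminescence readout of cell ATP.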
% is scaled to controls: 0 for no effect and ±100 for the full control effect.

Point of comparison: COc1ccc(-c2nc(-c3cc(C(F)(F)F)cc(C(F)(F)F)c3)n(Cc3ccc(C(N)=O)cc3)c2-c2ccc(OC)cc2)cc1, “activity change, negative = cytotoxicity” value -3%. Against it:
- CC1=CC(=O)[C@@]2(C(C)C)C[C@@H]12 — higher, -0.662%
- CN(C)CC(=O)Nc1ccc2[nH]c(=O)c3ccccc3c2c1 — higher, 4.43%
- C=C(C(=O)O)C1CC2=C(C)C(=O)CC2C(C)CC1O (stereo unspecified) — lower, -25.4%
- O=C(Nc1cccc(C(F)(F)F)c1)c1ccccc1NCc1ccncc1 — higher, 1.77%
- Cn1nccc1Nc1nccc(-c2ccn([C@H](CO)c3ccc(Cl)c(F)c3)c(=O)c2)n1 — higher, 10.9%
- COc1ccc(Cl)cc1[C@@]1(F)C(=O)Nc2cc(C(F)(F)F)ccc21 — higher, -1.95%
- C[C@H](NC(=O)C(C)(C)Oc1ccc(C(F)(F)F)cn1)[C@@H](Cc1ccc(Cl)cc1)c1cccc(C#N)c1 — higher, -2.25%

In the case of C=C1C(=O)O[C@@H]2/C=C(/C)CC3C=C(C[C@H](OC(=O)/C(C)=C\C)[C@@H]12)C(=O)O3 (stereo partly specified), the “activity change, negative = cytotoxicity” value is reported as -9.37% [at 38.5 µM].

With CC(=O)Nc1ccc(C(=O)Nc2ccccc2N)cc1 the “activity change, negative = cytotoxicity” value was -6.49% [at 25.3 µM].

test system: CASKI; test: as above; settings: Gynecologic cancer cell panel viability, ATPlite luminescence, 48 h; series mostly up to 57.5 µM; activity change, negative = cytotoxicity: at the top concentration
Summary of the method: as §1

Point of comparison: CC(C)c1ccc(NC(=O)C(c2ccccc2)N(C)C(=O)Cc2c[nH]c3ccccc23)cc1 (stereo unspecified), “activity change, negative = cytotoxicity” value -26.9%. Against it:
- CC(=O)N1CCN([C@H]2CCN(C(=O)N(C)[C@H](C)c3cc(C(F)(F)F)cc(C(F)(F)F)c3)[C@@H](c3ccc(F)cc3C)C2)CC1 — higher, -2.56%
- COc1ccccc1-c1c[nH]c2ncc(-c3cncc(C(=O)N(C)C)c3)cc12 — higher, -10.1%
- Fc1ccccc1CNCc1ccc(-c2ccnc3[nH]ccc23)cc1 — higher, 0.287%
- CCCCc1nc(C)c(CC(=S)N(C)C)c(=O)n1Cc1ccc(-c2ccccc2-c2nn[nH]n2)cc1 — higher, 11.2%
- Clc1ccccc1CNCC1CCC(CNCc2ccccc2Cl)CC1 (stereo unspecified) — lower, -27.3%
- CNc1nc(-c2ccc3c(N)n[nH]c3c2)cc(N2CC(C(=O)NC3CCCCC3)CCC2C)n1 (stereo unspecified) — higher, -19.4%
- CC[C@H]1OC(=O)[C@H](C)[C@@H](O[C@H]2C[C@@](C)(OC)[C@@H](O)[C@H](C)O2)[C@H](C)[C@@H](O[C@@H]2O[C@H](C)C[C@H](N(C)C)[C@H]2O)[C@](C)(O)C[C@@H](C)/C(=N/OCOCCOC)[C@H](C)[C@@H](O)[C@]1(C)O — higher, -0.128%
- C[C@@H](CN1CCC(n2c(=O)[nH]c3cc(Cl)ccc32)CC1)NC(=O)c1ccc2ccccc2c1 — higher, 16.5%
- CC1=CC(=O)[C@@]2(C(C)C)C[C@@H]12 — higher, -1.02%
- CN(C)CC(=O)Nc1ccc2[nH]c(=O)c3ccccc3c2c1 — higher, -2.07%
- COc1ccc(-c2nc(-c3cc(C(F)(F)F)cc(C(F)(F)F)c3)n(Cc3ccc(C(N)=O)cc3)c2-c2ccc(OC)cc2)cc1 — higher, 3.63%
- CNc1cc(OC)c(C(=O)N[C@@H]2CCN(Cc3ccccc3)[C@@H]2C)cc1Cl — higher, 1.32%
- CCOC(=O)CCC(=O)O[C@H]1[C@H](O[C@@H]2[C@@H](C)[C@H](O[C@H]3C[C@@](C)(OC)[C@@H](O)[C@H](C)O3)[C@@H](C)C(=O)O[C@H](CC)[C@@](C)(O)[C@H](O)[C@@H](C)C(=O)[C@H](C)CC2(C)O)O[C@H](C)C[C@@H]1N(C)C (stereo partly specified) — higher, 8.77%
- C=C(C(=O)O)C1CC2=C(C)C(=O)CC2C(C)CC1O (stereo unspecified) — higher, -19.1%
- CCC(=O)Nc1cccc(Oc2nc(Nc3ccc(N4CCN(C)CC4)cc3OC)ncc2Cl)c1 — higher, -7.14%
- Cc1cc(CN)cc(C)c1NC(=O)c1ccc(-c2cc(Cl)ccc2Cl)o1 — lower, -30.6%
- C=C1C(=O)O[C@@H]2C[C@@]3(C)CCC[C@H](C)C3=C[C@H]12 — higher, -2.01%
- C=C1C(=O)O[C@@H]2[C@H]1[C@H](O)C[C@]1(C)[C@@H](O)CC=C(C)[C@@H]21 — higher, -8.97%
- O=C(Nc1cccc(C(F)(F)F)c1)c1ccccc1NCc1ccncc1 — higher, 10.4%
- Cc1cc(C)c(NC(=O)N(Cc2ccc3c(c2)Cc2ccccc2-3)C2CCCCCC2)c(C)c1 — higher, -12.3%

In the case of Nc1ccc(N)c([N+](=O)[O-])c1, the “activity change, negative = cytotoxicity” value is reported as 17.6% [at 116 µM].

Point of comparison: C=C1C(=O)O[C@@H]2C[C@@H](C)[C@]34C[C@]5(C(=O)O[C@H]6CC(C)=C([C@H](C)CCCO)[C@H](OC(=O)C(C)CC)[C@H]65)[C@@H](C(C)=C3C[C@@H]12)[C@H]4OC(C)=O (stereo partly specified), “activity change, negative = cytotoxicity” value -5.44% [at 25.3 µM]. Against it:
- COc1ccc2c(c1)CN(C(=O)CCN1CCC(Cc3ccccc3)CC1)CCS2 — lower, -15.8% [at 25.3 µM]
- CC(=O)Nc1ccc(C(=O)Nc2ccccc2N)cc1 — higher, 1.17% [at 25.3 µM]

In the case of C=C1C(=O)O[C@@H]2/C=C(/C)CC3C=C(C[C@H](OC(=O)/C(C)=C\C)[C@@H]12)C(=O)O3 (stereo partly specified), the “activity change, negative = cytotoxicity” value is reported as -8.18% [at 38.5 µM].
